In the supplement of paper PMC3334620:
Over roughly 33,000 sequences, “E-score (-0.5 to 0.5)” has its median near -0.036; the highest 2% begin near 0.37. The full list was thinned out, with the highest values kept by preference.

What follows are sequences tested against T1, Yer064c (UniProt P40041) (assay: PBM E-score (8-mer binding enrichment) (E-score (-0.5 to 0.5)); higher = stronger / more preferred TF binding). Settings: protein concentration: 200 nM; construct: GST-full length.
T1 sequence: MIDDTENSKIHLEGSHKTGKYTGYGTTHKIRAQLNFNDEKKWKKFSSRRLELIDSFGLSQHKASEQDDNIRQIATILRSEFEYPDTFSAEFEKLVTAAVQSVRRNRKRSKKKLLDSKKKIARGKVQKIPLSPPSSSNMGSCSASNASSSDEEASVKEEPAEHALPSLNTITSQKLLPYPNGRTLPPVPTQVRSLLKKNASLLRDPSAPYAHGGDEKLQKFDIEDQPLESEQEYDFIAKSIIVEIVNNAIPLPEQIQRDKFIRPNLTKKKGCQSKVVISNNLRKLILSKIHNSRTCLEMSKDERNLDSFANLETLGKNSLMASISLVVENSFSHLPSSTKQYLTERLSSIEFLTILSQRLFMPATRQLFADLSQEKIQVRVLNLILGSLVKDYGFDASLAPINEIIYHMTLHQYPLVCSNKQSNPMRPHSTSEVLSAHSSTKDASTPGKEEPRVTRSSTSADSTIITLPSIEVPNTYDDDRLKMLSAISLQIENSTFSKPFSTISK
Procedure: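 Universal 'all 10-mer' protein binding microarrays (Agilent AMADID 015681) probed with GST-tagged S. cerevisiae TFs (full-length or DBD) made by in vitro transcription/translation (PURExpress), about 100-200 nM. Bound TF was detected with fluorescent anti-GST. Each ungapped 8-mer (which stands for itself and its reverse complement) is scored by the PBM enrichment score (E-score), a modified Wilcoxon-Mann-Whitney statistic from -0.5 to +0.5, computed with the Universal PBM Analysis Suite. Scale: above 0.35 generally sequence-specific binding.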

Sequence | PBM E-score
ACTTACAT | -0.0151
GTCATGAC | 0.432
AATCACCT | 0.438
CGAAATCA | 0.309
AATCAACT | 0.314
ATTGAGTA | 0.282
ACTCACTC | 0.371
CGAGTCTC | 0.307
ATCAGGAA | 0.00077
TAGCCACA | 0.14
CGCTGCTA | -0.211
CAGAAGGA | -0.151
AGTAGTTA | 0.112
CCTCTGAA | -0.0251
CTGACTGA | 0.395
GAGCCATC | 0.342
CATGAGTC | 0.481
GACTCACA | 0.472
CCGGCTGA | 0.165
CCAGTCGC | -0.0128
GGAATCAC | 0.418
AACGACTA | 0.393
ATAGTCAT | 0.489
ATCAAATC | 0.21
CGACTACC | 0.383

Sequence | PBM E-score
TAATAGCA | -0.09
CGGTTGAC | 0.0774
TACTCGCA | 0.211
CCACTAGA | -0.195
GCGCGGAC | 0.0396
TACAGTGA | 0.211
CATGGCCG | -0.31
GAAGACGC | -0.193
CTTGCCAC | 0.0476
AGAATCGC | 0.127
ACGGCGAG | 0.0206
AGTCGCAC | 0.353
CTCAGTCA | 0.436
AGCAGTCG | 0.065
ATTCACGC | 0.132
GCTAGTCC | 0.0288
CAAAGTCC | -0.222
CAGATTAA | 0.183
GGGACTCA | 0.405
ATTACTCG | 0.202
CGCCCGAC | -0.0703
CGTGGAGC | -0.124
GATTAATA | 0.325
AATTAATT | 0.177
CAGTCGCA | 0.15

Sequence | PBM E-score
AGGAATCG | 0.235
AGAATCAT | 0.44
CGATTTAA | 0.188
CCCCAGGC | -0.41
CATGTTCC | -0.138
GAATCATA | 0.464
AGGGAGTC | 0.44
ATGAGGGG | -0.125
ACTAATCA | 0.403
AGTCATTG | 0.475
CGTCATGC | -0.173
GGCGGCCC | -0.0657
GGACTAAC | 0.367
AAGACTAC | 0.413
CATGAGCC | 0.247
CAGTCACA | 0.42
GCTTGTAC | -0.18
CAGTCCCC | -0.225
CCGTCGCG | -0.0591
ACTCAAAT | 0.294
CAATCATA | 0.371
CCCTTTTA | -0.0873
ATACTCAA | 0.239
TAAGACAA | -0.0363
AAAAGAAC | -0.144

Sequence | PBM E-score
ATCAGTCC | 0.0464
AGCTGACT | 0.458
GACTAATC | 0.439
GATAGTAA | 0.149
GACGACCC | -0.217
GGAATCAA | 0.257
CAGGCGGC | 0.0353
GTGCGGCA | -0.143
AAAACGGT | -0.155
CGGCGATC | -0.0422
AATCAGTA | 0.234
GGTAGGGA | -0.0117
CCTAAAGA | 0.0245
CACCTAGG | 0.0188
AGAGTCAC | 0.485
ACACGTGC | -0.0356
GCACTGGC | -0.194
GCCACTCC | -0.128
GTTTTGGA | 0.197
GAACAAGC | -0.357
AAGTCACG | 0.433
CGCGCCCC | -0.271
AAGAATAG | 0.0215
CGGGCTCC | -0.307
AAGGACTT | 0.0394

Sequence | PBM E-score
AAGTCGCC | 0.222
AACTCCTA | -0.137
TAATCATA | 0.457
CAAAACTC | -0.0536
AGCTAGAT | -0.12
AGAGTCTG | 0.147
AGTCGTAT | 0.379
CAGTCGGC | 0.122
CTAAGTCA | 0.449
GACTCCCA | 0.381
GAGAGGAA | -0.0878
ACTCATGA | 0.402
GAGTACCA | 0.252
GGACTCTA | 0.193
ACTAACCG | 0.163
AAAACTAA | 0.134
AGAAAATC | 0.0604
ACCTCCAA | 0.0762
ATTTGGCG | -0.116
AGTGATAA | -0.0496
ACGAGTAG | 0.039
CAATGCAC | 0.0625
ATGACTGA | 0.464
CCTGACGC | -0.133
CTGGTTAA | 0.162

Sequence | PBM E-score
AACTACAC | 0.0443
CACCAACC | -0.0246
AGCCGAGA | 0.0772
CTGATTTC | 0.222
AGTCGTAC | 0.399
ATGTAGTG | 0.0118
ATAAGTCC | 0.161
ACGTGACA | -0.138
ACTAATCT | 0.273
GACTCACC | 0.478
AGTACTCA | 0.393
ACGACGCC | -0.211
CGCAGTCC | 0.134
AGCGCGGG | 0.00652
CTTCATAC | -0.00264
GAGACTGC | 0.217
TAACAGTA | -0.019
CAGGACTA | 0.262
ATTGGGTA | -0.138
AGCCCGGG | -0.144
AATGAGAC | 0.257
AACTCACA | 0.259
ACTCGTAT | 0.107
AGCGACTG | 0.255
GGTCTTCA | -0.144

Sequence | PBM E-score
CAGATGAC | 0.215
GATAATCC | -0.0741
GACTACAA | 0.402
ACATCTGG | -0.137
GCTGACGA | 0.129
GACAGTCC | 0.0581
ATCGTCAT | 0.0309
ATAGTCCG | 0.316
AGTCATAA | 0.476
ATCCGTTG | -0.037
ATCCTTAG | -0.107
ATGAAATA | -0.0533
ATGAGTGG | 0.193
GGACTTAA | 0.188
CGTATCGA | -0.111
GGTCGTCA | 0.00372
CAAGTCAC | 0.36
GCGACCCC | -0.237
CGGATTAA | 0.208
AAGAGCGG | -0.214
CGTGACGA | 0.0595
AAGTCTCC | 0.107
